# TEAD-YAP block: TEAD-YAP interaction inhibition, primary screen, TEAD-YAP interaction inhibitor project, luminescence, HEK-TIYL cells; inhibition, % at 9.12 µM; actives 1.4% (n = 640,000); TEAD-Gal4/YAP UAS-luciferase luminescence; in the data active means inhibition above about 32%;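 further: 0% = median of test compound wells and 100% = reference inhibitor wells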
# MITF primary: MITF inhibitors, primary screen, biochemical, AlphaScreen, human; Microphthalmia-associated transcription factor (Homo sapiens), O75030; AlphaScreen MITF homodimerization, bead proximity signal; inhibition, % at 2.6 µM; actives 0.91% (n = 650,000); in the data active means inhibition above about 50%;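 further: 0% = vehicle wells with protein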
# FBW7 activator: FBW7 E3 ligase activators, primary screen, biochemical, AlphaScreen, human; AlphaScreen FBW7–phospho-cyclin E peptide binding, activator screen; normalized activity (activation), % at 26.1 µM; F-box/WD repeat-containing protein 7 (Homo sapiens), Q969H0; AID 1259310, 2017; actives 0.13% (n = 650,000); in the data active means normalized activity above about 1.9%;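 further: purified mutant Fbw7 with reduced substrate affinity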
# Target sequence (Q969H0 whole entry, looked up): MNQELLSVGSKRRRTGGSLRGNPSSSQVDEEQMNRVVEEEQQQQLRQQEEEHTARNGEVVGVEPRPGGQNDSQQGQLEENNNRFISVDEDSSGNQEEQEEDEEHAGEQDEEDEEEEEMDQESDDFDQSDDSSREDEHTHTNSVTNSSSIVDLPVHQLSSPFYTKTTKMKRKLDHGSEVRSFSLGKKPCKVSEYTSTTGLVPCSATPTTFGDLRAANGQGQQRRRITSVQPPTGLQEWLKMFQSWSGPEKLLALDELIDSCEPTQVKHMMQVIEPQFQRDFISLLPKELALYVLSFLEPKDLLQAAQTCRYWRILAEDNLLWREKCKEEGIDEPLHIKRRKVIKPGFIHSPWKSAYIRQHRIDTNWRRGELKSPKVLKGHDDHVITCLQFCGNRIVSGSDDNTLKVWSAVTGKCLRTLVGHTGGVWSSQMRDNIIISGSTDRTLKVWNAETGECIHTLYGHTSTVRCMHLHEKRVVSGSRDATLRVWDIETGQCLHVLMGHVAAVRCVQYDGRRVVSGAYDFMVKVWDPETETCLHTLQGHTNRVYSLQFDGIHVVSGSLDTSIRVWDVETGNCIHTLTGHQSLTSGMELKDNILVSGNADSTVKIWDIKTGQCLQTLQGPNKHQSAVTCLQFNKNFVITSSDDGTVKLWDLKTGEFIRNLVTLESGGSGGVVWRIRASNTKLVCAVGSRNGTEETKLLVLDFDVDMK
# GPR151 ag: activators of human GPR151, primary screen, cell-based, PathHunter beta-arrestin, luminescence; G-protein coupled receptor 151 (Homo sapiens), Q8TDV0; PathHunter beta-arrestin GPR151 cells; activation, % at 11.2 µM; actives 1% (n = 650,000); in the data active means activation above about 4.9%;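 further: 0% = median of compound wells and 100% = cells with positive control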
# An asterisk follows results filed as active; nt = no result shown. The list is not random: actives were taken first. Their share in the collection is about 3.5%.
SMILES,TEAD-YAP block,MITF primary,FBW7 activator,GPR151 ag
CNC(=O)c1ccccc1Nc1cc(Nc2ccc3c(c2)CCC(=O)N3C)ncc1C(F)(F)F,78*,-2,0,-1
CN(C)CCN1C(=O)C(=O)/C(=C(\O)c2ccc(F)cc2)C1c1ccco1 (stereo not given),-1,0,0,-1
COc1ccc(-n2nc(C(=O)NCc3ccc(F)cc3)c3ccccc3c2=O)cc1,5,13,0,2
O=C(Nc1cnc2ccccc2c1)NC1(c2ccccc2)CC1,-10,-5,0,1
Nc1nccc(-c2ccc3nc(C4COc5ccc(C(=O)NCCc6ccccn6)cc5C4)[nH]c3c2)n1 (stereo not given),-6,11,9.0*,1
Cc1ccc(C(NC(=O)C2CCCCC2)c2ccc3cccnc3c2O)cc1 (stereo not given),34*,30,0,2
CCc1c(C)sc2ncn(C3CCN(Cc4cccnc4)CC3)c(=O)c12,-7,4,0,0
CC1CCN(C(=O)CSc2nc3ccccc3c(=O)n2C2CC2)CC1,1,0,-1,1
Cc1ccc(/C(O)=C2\C(=O)C(=O)N(c3ncccn3)C2c2ccc([N+](=O)[O-])cc2)cc1 (stereo not given),13,-7,0,-1
Nc1cc(N)cc(C(=O)OCC(=O)Nc2cc3c(cc2Cl)C(=O)c2ccccc2C3=O)c1,-29,9,0,0
COc1ccccc1-n1c(SCC(=O)NCc2cccs2)nnc1-c1cccnc1,4,-1,3.3*,-1
COc1cc(Nc2nc(-c3c(C)noc3C)nc3c2ncn3Cc2ccc(C(F)(F)F)cc2)cc(OC)c1OC,52*,6,0,2
COc1ccc(-c2nc(NCc3ccccc3)c3ncn(C(C)C)c3n2)cn1,12,-7,0,0
CCN(C(=O)C(=O)c1c(C)[nH]c2ccccc12)c1cccc(C)c1,2,5,0,-2
O=S1(=O)C=C(Sc2nc3ccccc3s2)c2ccccc21,61*,-1,0,-1
CC(=O)Oc1ccc(C2C(C#N)=C(C)NC3=C2C(=O)CC(C)(C)C3)cc1 (stereo not given),6,15,0,-1
COc1cc(C2C=C(c3ccc4c(c3)OCO4)Nc3ncnn32)cc(OC)c1OC (stereo not given),64*,1,0,1
CN(Cc1ccccc1)C(=O)Cn1cnc2c1c(=O)n(C)c(=O)n2C,3,12,0,-1
COC(=O)C1=CN(CCc2ccccc2)C=C(C(=O)OC)C1c1ccc2c(c1)OCO2,-3,2,3.2*,0
O=C(Nc1cccc(Cl)c1)c1ccc(Cl)c([N+](=O)[O-])c1,45*,27,0,-1
COc1ccc(-c2nc(CCn3c(C)nc4ccccc43)no2)cc1,38*,-8,0,2
Cc1cnc(CNC2CCN(c3ccc(NC(=O)c4ccccc4F)cc3)CC2)cn1,-2,9,0,-1
COc1ccc2cc(-c3nc4ccccc4[nH]3)c(=Nc3ccc(C(N)=O)cc3)oc2c1,66*,-8,0,-7
CCOc1ccccc1N1CCN(C(=O)c2cc(-c3cccc(C)c3)nc3ccccc23)CC1,42*,22,0,0
Cc1cc(C)cc(N2C(=O)NC(=O)/C(=C\c3ccc([N+](=O)[O-])o3)C2=O)c1,0,37,0,0
SMILES,TEAD-YAP block,MITF primary,FBW7 activator,GPR151 ag
CN(C)c1ccc(/C=C2\N=C(c3ccccc3F)N(c3ccc(O)cc3)C2=O)cc1,60*,10,0,0
COc1ccc(CCNc2ncnc3sc(C)cc23)cc1OC,61*,-10,0,3
Cc1noc(C)c1CC(=O)N1CCOc2ccc(C(O)c3ccccn3)cc2C1 (stereo not given),-4,8,0,0
O=C1CCCC2=C1C(c1cccc(F)c1Br)n1c(nc3ccccc31)N2 (stereo not given),36*,13,0,1
Cn1ncc(-c2ccnc(Nc3ccc(N4CCOCC4)cc3)c2)c1Nc1ccccc1,20,-4,-1,2
COCCNC(=O)c1ccc(CNC(=O)c2ccc3c(c2)OCO3)cc1,-8,9,0,-1
O=C(CCCCn1c(=O)c2ccccc2n(Cc2ccc(F)cc2Cl)c1=O)NCc1cccs1,-6,-7,0,-1
COCCCNC(=O)c1ccc2c(c1)nc(C)n2-c1cc(C)ccc1OC,56*,-12,0,1
Cc1nnc(N2C(=O)C(=O)/C(=C(/O)c3ccccc3)C2c2cccc(Oc3ccccc3)c2)s1 (stereo not given),7,-37,0,0
COc1cccc(C(=O)N2CCN(Cc3ccc4ccccc4c3)CC2)c1,9,7,0,-1
C=CCN(CC=C)CCOc1ccccc1OC(C)C,-5,35,0,2
O=C(Nc1cnc2ccccc2c1)c1ccc([N+](=O)[O-])cc1Cl,49*,1,0,-4
CCN(CC)C(=O)C1CCCN(c2nc(N)c3ncn(-c4ccsc4)c3n2)C1 (stereo not given),51*,2,0,0
COc1ccc(Cn2c(=O)[nH]c3c(C(N)=O)nc(-c4cccc(C)c4)nc32)cc1,7,0,0,0
C#C[C@]1(O)CC[C@H]2[C@@H]3CCc4cc(O)ccc4[C@H]3CC[C@@]21C,nt,-5,0,2
COc1cccc(C2Oc3c(OC)cccc3C3CC(c4ccc(C)o4)=NN32)c1 (stereo not given),38*,-1,0,-1
Cc1c(C(=O)NC2CCCCC2)sc2ncn(CC(=O)N3CCCCC3C)c(=O)c12 (stereo not given),0,22,2.0*,0
Cc1ccc2c(nc3s/c(=C\c4ccc(OCC5CC5)cc4)c(=O)n32)c1C,-4,3,0,-2
NC(=O)c1ccc(NC(=O)CSc2nc(=O)n3ccccc3n2)cc1,3,-10,0,1
CCOc1ccc2ncc(C#N)c(Nc3cc(OC)cc(OC)c3)c2c1,45*,-10,0,0
CC(C)CCNC(=O)c1cc(=O)[nH]c2ccc(Br)cc12,2,4,0,0
CC1=C(C(=O)OCCc2ccccc2)C(c2ccccc2[N+](=O)[O-])C2=C(CCCC2=O)N1 (stereo not given),48*,12,0,-1
c1cn(Cc2ccc(Nc3nccc(-c4cncc(N5CCOCC5)c4)n3)cc2)cn1,68*,3,0,0
COc1ccc(C(=O)N2CCN(Cc3cc(OC)c(OC)c(OC)c3)CC2)cc1OC,-2,32,0,0
COc1ccc(C(=O)NC(=S)Nc2cccc(C(=O)O)c2)cc1,61*,-1,0,2
SMILES,TEAD-YAP block,MITF primary,FBW7 activator,GPR151 ag
COc1ccc2c(c1)CC(C(=O)Nc1ccc(-c3cn[nH]c3C)cc1OCCO)CO2 (stereo not given),55*,20,1,-1
COc1ccc(-c2nc(Nc3ccccc3OC)sc2CC(=O)O)cc1,51*,8,0,2
Cc1nc(C)n(-c2ccc(Nc3ncc(Br)c(-c4cnn(C)c4)n3)cc2)n1,77*,8,0,0
CCC(C)NC(=O)c1cnc2sccn2c1=O (stereo not given),2,1,0,0
Cc1nnc(SCc2ccccc2)[nH]c1=O,7,-3,0,4
OCCNc1nc(Nc2ccccc2)nc2c1ncn2-c1ccccc1,50*,7,0,-1
COC(=O)C1=C(C)NC2=C(C(=O)c3ccccc32)C1c1ccc(O)c(OC)c1 (stereo not given),-10,20,-1,-1
